Test systems include NCI-H23 lung; NCI-H226 lung; NCI-H322M lung; HOP-62 NSCLC; NCI-H460 lung; NCI-H522 lung; A549/ATCC NSCLC; 786-0 renal; COLO 205 colon.
Common to all, as to experiment: NCI-60 one-dose screen, 48 h (100 = growth as untreated, 0 = no growth, -100 = all killed)
What all share (conditions): 10 µM unless noted

The panel holds about 83,000 compounds, 20% with a hit somewhere; the sample as a whole holds those more often.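 Interpretation: 100, growth as untreated; towards 0, rising growth inhibition; 0, no net growth; 0 to -100, cell death. Compounds scoring below 10 were considered active.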 A number with no mark means an inactive call. Calls of active or inactive are those of the source.

`Cn1cc(-c2nc(N)nnc2-c2c[nH]c3ccc(Br)cc23)c2cc(Br)ccc21`: the growth in the test on NCI-H23 lung was 48.7%; in the test on NCI-H226 lung it was 79.9%; with NCI-H322M lung, 68.4%; in the test on HOP-62 NSCLC, 59.6%; in the test with NCI-H460 lung, 17.3%; in the test on NCI-H522 lung it was 11.6%. Also, the growth was 49.7% in the test on A549/ATCC NSCLC, 51.1% with 786-0 renal and 36.3% in the test on COLO 205 colon.

With `O=C(CN1CCN(c2cc(=O)n(-c3ccccc3)c3ccccc23)CC1)Nc1nc(-c2ccc(Cl)cc2)cs1`, the growth in the test with NCI-H23 lung is 49.8%; in the test on NCI-H226 lung, 47.4%; with NCI-H322M lung, 89.1%; in the test on HOP-62 NSCLC, 65.8%; in the test on NCI-H460 lung it was 54.8%; with NCI-H522 lung, 56.3%. The growth is 52.6% with A549/ATCC NSCLC, 67.6% in the test on 786-0 renal and 57.3% in the test on COLO 205 colon.

Take `Cc1nn(-c2ccccc2)c2ncnc(N/N=C/c3ccccc3)c12`: the growth in the test with NCI-H23 lung was 97.3%; in the test on NCI-H226 lung, 78.3%; in the test with NCI-H322M lung it was 95%; in the test on HOP-62 NSCLC, 116%; in the test on NCI-H460 lung, 95.6%; with NCI-H522 lung, 85.8%. The growth was 92.4% in the test on A549/ATCC NSCLC, 84.6% with 786-0 renal and 104% with COLO 205 colon.

In the case of `CCCCCc1ccc(S(=O)(=O)Nc2cc(-c3csc(NC(=O)CN4CCN(C)CC4)n3)ccc2N2CCN(C)CC2)cc1`, the growth is 45.1% with NCI-H23 lung; 71.8% in the test with NCI-H226 lung; 6.19% (active) in the test with NCI-H322M lung; 42.5% with HOP-62 NSCLC; -56% (active) in the test on NCI-H460 lung; -39.5% (active) in the test on NCI-H522 lung. Besides, the results for the growth with A549/ATCC NSCLC, with 786-0 renal and with COLO 205 colon were 15.7%, -50.9% (active) and -51.2% (active), respectively.

For `O=C(CSc1nc2ccccc2c(=O)n1-c1ccccc1)Nc1cccc(C(=O)/C=C/c2ccccc2Cl)c1`, the growth with NCI-H23 lung is 96.8%; in the test with NCI-H226 lung it was 97.1%; in the test on NCI-H322M lung it was 106%; in the test with HOP-62 NSCLC it was 118%; in the test on NCI-H460 lung, 101%; with NCI-H522 lung, 97.4%. The growth with A549/ATCC NSCLC is 97.6%; in the test on 786-0 renal it was 105%; with COLO 205 colon, 119%.

On to `CCNC(=O)N1CCc2cc(OC)c(OCCc3ccc(OC)nc3)cc2C1c1ccc(OC)cc1C` (configuration not stated), for which the growth in the test with NCI-H23 lung is 44.8%; with NCI-H226 lung it was 38.5%; in the test with NCI-H322M lung, 55.6%; in the test with HOP-62 NSCLC, 31%; with NCI-H460 lung it was 3.64% (active); with NCI-H522 lung, 19.4%. The growth with A549/ATCC NSCLC was 30.4%; in the test with 786-0 renal, 22.9%; in the test with COLO 205 colon, 29.3%.

With `CC(O)c1cc2ccccc2c(=O)o1` (configuration not stated), the growth was 99.8% in the test on NCI-H23 lung; 89.2% in the test with NCI-H226 lung; 103% in the test with NCI-H322M lung; 105% in the test with HOP-62 NSCLC; 104% in the test on NCI-H460 lung; 98.6% with NCI-H522 lung. In addition, the growth is 102% in the test on A549/ATCC NSCLC, 101% in the test on 786-0 renal and 112% in the test with COLO 205 colon.

On to `COc1ccc(C(=O)Nc2ncc(Cc3ccccc3Cl)s2)cc1`, for which the growth is 17.9% with NCI-H23 lung; 31.7% in the test on NCI-H226 lung; 54.3% in the test with NCI-H322M lung; 39.2% in the test on HOP-62 NSCLC; 2.79% (active) in the test on NCI-H460 lung; -37.3% (active) in the test with NCI-H522 lung. Further, the growth in the test on A549/ATCC NSCLC was 24.3%; with 786-0 renal it was 28.9%; with COLO 205 colon, -48.3% (active).

Values taken from PubChem BioAssay (NCI).
